Source: a collection of fitness landscapes (doi:10.1126/science.1257360)
Over roughly 140,000 sequences, “enrichment ratio after two sorts for PhoP signalling” has its median near 0; the highest 2% begin near 11. This excerpt belongs to a sample that is enriched for the highest values.

B1: PhoQ; a variant is named by its letters at X, in order, P23837 (parent)
chain: MKKLLRLFFPLSLRVRFLLATAAVVLVLSLAYGMVALIGYSVSFDKTTFRLLRGESNLFYTLAKWENNKLHVELPENIDKQSPTMTLIYDENGQLLWAQRDVPWLMKMIQPDWLKSNGFHEIEADVNDTSLLLSGDHSIQQQLQEVREDDDDAEMTHSVAVNVYPATSRMPKLTIVVVDTIPVELKSSYMVWSWFIYVLSANLLLVIPLLWVAAWWSLRPIEALAKEVRELEEHNRELLNPATTRELTSLVRNLNRLLKSERERYDKYRTTLTDLTHSLKTPLXXLQXXLRSLRSEKMSVSDAEPVMLEQISRISQQIGYYLHRASMRGGTLLSRELHPVAPLLDNLTSALNKVYQRKGVNISLDISPEISFVGEQNDFVEVMGNVLDNACKYCLEFVEISARQTDEHLYIVVEDDGPGIPLSKREVIFDRGQRVDTLRPGQGVGLAVAREITEQYEGKIVAGESMLGGARMEVIFGRQHSAPKDE

Variants of: B1
Experiment: enrichment ratio after two sorts for PhoP signalling (ratio (wild type AVST 3.29)); higher = more functional
Conditions: with PhoP (E. coli)
VAKP was tested, and the enrichment ratio was ≤ 0.25.
With YQPA the enrichment ratio was ≤ 0.25.
LESI was tested, and the enrichment ratio was ≤ 0.25.
With MTAV the enrichment ratio was 7.37.
AMKH was tested, and the enrichment ratio was ≤ 0.25.
For VGAQ, the enrichment ratio was ≤ 0.25.
With RNKK the enrichment ratio was ≤ 0.25.
With WHKS the enrichment ratio was ≤ 0.25.
In the case of HTKL, the enrichment ratio is reported as ≤ 0.25.
With DMNA the enrichment ratio was ≤ 0.25.
TMNA showed an enrichment ratio of 24.8.
With TMND the enrichment ratio was 21.9.
With TMGD the enrichment ratio was 3.55.
For TMTD, the enrichment ratio was ≤ 0.25.
In the case of TMNS, the enrichment ratio is reported as 7.25.
TMNI gave an enrichment ratio of 3.75.
For TMPT, the enrichment ratio was ≤ 0.25.
For NMNA, the enrichment ratio was ≤ 0.25.
With TMNT the enrichment ratio was 11.9.
For TMAT, the enrichment ratio was 11.2.
For TMKT, the enrichment ratio was ≤ 0.25.
AFCP was tested, and the enrichment ratio was ≤ 0.25.
For QIMN, the enrichment ratio was ≤ 0.25.
In the case of YLAK, the enrichment ratio is reported as ≤ 0.25.
In the case of NTVM, the enrichment ratio is reported as ≤ 0.25.
For PIIP, the enrichment ratio was ≤ 0.25.
With IRSI the enrichment ratio was ≤ 0.25.
For NCPV, the enrichment ratio was ≤ 0.25.
In the case of LVVW, the enrichment ratio is reported as ≤ 0.25.
For WDPT, the enrichment ratio was ≤ 0.25.
For YRQK, the enrichment ratio was ≤ 0.25.
For TMNN, the enrichment ratio was 34.
NNNF was tested, and the enrichment ratio was ≤ 0.25.
Work on TMNL yielded an enrichment ratio of 5.04.
For TMHK, the enrichment ratio was ≤ 0.25.
Variant TMHG has an enrichment ratio of 13.3.
For TMNG, the enrichment ratio was 10.4.
With TMNF the enrichment ratio was 14.7.
For KMNF, the enrichment ratio was ≤ 0.25.
With NMNN the enrichment ratio was ≤ 0.25.
DTAT was tested, and the enrichment ratio was ≤ 0.25.
HKAG was tested, and the enrichment ratio was ≤ 0.25.
For YDNA, the enrichment ratio was ≤ 0.25.
For YEKP, the enrichment ratio was ≤ 0.25.
In the case of MQFY, the enrichment ratio is reported as ≤ 0.25.
With MQPI the enrichment ratio was ≤ 0.25.
In the case of MQHY, the enrichment ratio is reported as 12.6.
For MQFM, the enrichment ratio was 12.3.
QQHY was tested, and the enrichment ratio was 21.2.
MQFA was tested, and the enrichment ratio was ≤ 0.25.
MQGD was tested, and the enrichment ratio was ≤ 0.25.
For KQFM, the enrichment ratio was ≤ 0.25.
MQFD gave an enrichment ratio of 14.7.
QHHY was tested, and the enrichment ratio was ≤ 0.25.
For SQHY, the enrichment ratio was ≤ 0.25.
In the case of MQHF, the enrichment ratio is reported as ≤ 0.25.
In the case of SYVF, the enrichment ratio is reported as 0.277.
For YEDQ, the enrichment ratio was ≤ 0.25.
WFMA was tested, and the enrichment ratio was ≤ 0.25.
For HCRL, the enrichment ratio was ≤ 0.25.
RTQY was tested, and the enrichment ratio was ≤ 0.25.
VMWE was tested, and the enrichment ratio was ≤ 0.25.
For AGDA, the enrichment ratio was ≤ 0.25.
In the case of MQGM, the enrichment ratio is reported as ≤ 0.25.
With MQAV the enrichment ratio was 18.4.
With MQAE the enrichment ratio was ≤ 0.25.
For MQRA, the enrichment ratio was ≤ 0.25.
MQWM was tested, and the enrichment ratio was 14.1.
MQFQ showed an enrichment ratio of 11.9.
For MQFE, the enrichment ratio was ≤ 0.25.
MQRV was tested, and the enrichment ratio was ≤ 0.25.
With MQSK the enrichment ratio was ≤ 0.25.
MQWI gave an enrichment ratio of 14.4.
In the case of MQRM, the enrichment ratio is reported as ≤ 0.25.
In the case of MQFS, the enrichment ratio is reported as 3.3.
YMRM was tested, and the enrichment ratio was ≤ 0.25.
For TCKP, the enrichment ratio was ≤ 0.25.
With RKYE the enrichment ratio was ≤ 0.25.
For RKAI, the enrichment ratio was ≤ 0.25.
SLME was tested, and the enrichment ratio was 2.88.
For HFYE, the enrichment ratio was ≤ 0.25.
GSHY was tested, and the enrichment ratio was ≤ 0.25.
QNET was tested, and the enrichment ratio was ≤ 0.25.
With QCSY the enrichment ratio was ≤ 0.25.
EMSY was tested, and the enrichment ratio was ≤ 0.25.
With GCLP the enrichment ratio was 0.401.
LLKQ was tested, and the enrichment ratio was ≤ 0.25.
RVRE was tested, and the enrichment ratio was ≤ 0.25.
With SYMQ the enrichment ratio was ≤ 0.25.
With KYMQ the enrichment ratio was ≤ 0.25.
For VYMQ, the enrichment ratio was ≤ 0.25.
For KLMQ, the enrichment ratio was ≤ 0.25.
In the case of VVHP, the enrichment ratio is reported as ≤ 0.25.
With TLMQ the enrichment ratio was ≤ 0.25.
For VVMQ, the enrichment ratio was 13.3.
FSMQ was tested, and the enrichment ratio was 3.93.
SLMQ was tested, and the enrichment ratio was 11.8.
SIMQ gave an enrichment ratio of 33.3.
With SSMQ the enrichment ratio was 11.5.
For SRMQ, the enrichment ratio was ≤ 0.25.
With LNVR the enrichment ratio was ≤ 0.25.
KVQP was tested, and the enrichment ratio was ≤ 0.25.
In the case of FGEF, the enrichment ratio is reported as ≤ 0.25.
Variant ATMQ has an enrichment ratio of 3.23.
For PWPQ, the enrichment ratio was ≤ 0.25.
With PECM the enrichment ratio was ≤ 0.25.
For VWYR, the enrichment ratio was ≤ 0.25.
For NSMQ, the enrichment ratio was ≤ 0.25.
TSMQ showed an enrichment ratio of 13.9.
With SQMQ the enrichment ratio was 7.7.
Work on STMQ yielded an enrichment ratio of 12.
For SWMQ, the enrichment ratio was ≤ 0.25.
In the case of KSMQ, the enrichment ratio is reported as ≤ 0.25.
RQGA was tested, and the enrichment ratio was ≤ 0.25.
With FECY the enrichment ratio was ≤ 0.25.
For KYKH, the enrichment ratio was ≤ 0.25.
YIRN was tested, and the enrichment ratio was ≤ 0.25.
With FEWK the enrichment ratio was ≤ 0.25.
With FYPG the enrichment ratio was ≤ 0.25.
With EFYK the enrichment ratio was ≤ 0.25.
For IDSN, the enrichment ratio was ≤ 0.25.
ANLV gave an enrichment ratio of 14.1.
MKLV showed an enrichment ratio of 9.89.
For VFLV, the enrichment ratio was ≤ 0.25.
For VYLV, the enrichment ratio was ≤ 0.25.
For AHLV, the enrichment ratio was 1.12.
AYLV showed an enrichment ratio of 3.08.
Work on GCLV yielded an enrichment ratio of 14.5.
With VCLV the enrichment ratio was 13.
Variant AKLV has an enrichment ratio of 16.2.
Variant AILV has an enrichment ratio of 5.12.
QCLV gave an enrichment ratio of 1.13.
For KCLV, the enrichment ratio was ≤ 0.25.
For RCEW, the enrichment ratio was ≤ 0.25.
In the case of VEQN, the enrichment ratio is reported as ≤ 0.25.
PFRI was tested, and the enrichment ratio was ≤ 0.25.
In the case of SNAR, the enrichment ratio is reported as ≤ 0.25.
In the case of LYVG, the enrichment ratio is reported as ≤ 0.25.
For WLGW, the enrichment ratio was ≤ 0.25.
IFLV was tested, and the enrichment ratio was ≤ 0.25.
SRLV showed an enrichment ratio of 0.905.
Variant ICLV has an enrichment ratio of 18.8.
With YALV the enrichment ratio was 11.1.
With KALV the enrichment ratio was ≤ 0.25.
Work on IILV yielded an enrichment ratio of 1.58.
HKLV showed an enrichment ratio of 0.341.
TPLV was tested, and the enrichment ratio was ≤ 0.25.
Work on SNLV yielded an enrichment ratio of 15.8.
In the case of TKLV, the enrichment ratio is reported as 23.3.
With KKLV the enrichment ratio was ≤ 0.25.
With AALV the enrichment ratio was 12.9.
For EKVF, the enrichment ratio was ≤ 0.25.
For HDKH, the enrichment ratio was ≤ 0.25.
VLRH was tested, and the enrichment ratio was ≤ 0.25.
In the case of RKNR, the enrichment ratio is reported as ≤ 0.25.
With SYSF the enrichment ratio was ≤ 0.25.
With DGQH the enrichment ratio was ≤ 0.25.
In the case of YPAE, the enrichment ratio is reported as ≤ 0.25.
With NFWK the enrichment ratio was ≤ 0.25.
For MMNV, the enrichment ratio was ≤ 0.25.
With GILV the enrichment ratio was 10.9.
NALV was tested, and the enrichment ratio was ≤ 0.25.
In the case of LNLV, the enrichment ratio is reported as ≤ 0.25.
GSLV was tested, and the enrichment ratio was 17.9.
In the case of GSHK, the enrichment ratio is reported as ≤ 0.25.
For WILV, the enrichment ratio was ≤ 0.25.
IALV showed an enrichment ratio of 13.1.
With GNLV the enrichment ratio was 11.9.
For IPLV, the enrichment ratio was ≤ 0.25.
For QWMF, the enrichment ratio was ≤ 0.25.
In the case of VRHG, the enrichment ratio is reported as ≤ 0.25.
In the case of GYNH, the enrichment ratio is reported as ≤ 0.25.
In the case of TDKY, the enrichment ratio is reported as ≤ 0.25.
With TGYH the enrichment ratio was 1.03.
IQEV was tested, and the enrichment ratio was ≤ 0.25.
PSYQ showed an enrichment ratio of 1.11.
AMTS gave an enrichment ratio of 13.9.
With PWHD the enrichment ratio was ≤ 0.25.
For LWHD, the enrichment ratio was ≤ 0.25.
In the case of AMWI, the enrichment ratio is reported as ≤ 0.25.
For NMVW, the enrichment ratio was ≤ 0.25.
With VLVW the enrichment ratio was ≤ 0.25.
For ACNH, the enrichment ratio was ≤ 0.25.
AWHD showed an enrichment ratio of 24.7.
AMVW showed an enrichment ratio of 11.8.
ACGH was tested, and the enrichment ratio was 13.6.
Work on AITS yielded an enrichment ratio of 9.53.
In the case of ACTH, the enrichment ratio is reported as 2.87.
With SCPW the enrichment ratio was ≤ 0.25.
With KEAN the enrichment ratio was ≤ 0.25.
For YKMT, the enrichment ratio was 0.253.
Variant GVMF has an enrichment ratio of 2.88.
In the case of MYDC, the enrichment ratio is reported as ≤ 0.25.
For VHEE, the enrichment ratio was ≤ 0.25.
In the case of MGNK, the enrichment ratio is reported as ≤ 0.25.
